Activity calls are given as the source filed them. Unless noted, how the calls were made is not given here.
Tests used:
[1] = test system: Wnt5a (protein binding on small-molecule microarray); test: small molecules binding Wnt5a protein – biophysical, small-molecule microarray, 635/667 nm fluorescence, primary screen (AID 1142); settings: 635 nm fluorescence, higher = more signal;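 further: fluorescence read at 667 nm with signal to noise per printed feature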
[2] = ATP-based viability of Huh7 replicon cells – cell-based, CellTiter-Glo luminescence, basal, 48 h, cytotoxicity control for HCV replication inhibitor project, primary screen (AID 1143); settings: higher = more signal, called active from +8 up or from −8 down;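 further: Huh7 hepatoma cells carrying a hepatitis C replication reporter with no stimulus; test concentration not given here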
[3] = Pseudomonas biofilm growth suppression – PAO1 strain, BacTiter-Glo luminescence, LB-PBS, primary screen (AID 1144); settings: P. aeruginosa PAO1 biofilm, 12 h, higher = more signal
[4] = basal CRE-LacZ reporter activity in PC12 – cell-based, unstimulated, primary screen (AID 1145); settings: no forskolin, luminescence, 4.5 h, higher = more signal, called active from +8 up or from −8 down
[5] = forskolin-driven CRE-LacZ activity in PC12 – cell-based, CRE-LacZ reporter, forskolin-stimulated, primary screen (AID 1146); settings: luminescence, 4.5 h, higher = more signal, called active from +8 up or from −8 down;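 further: PC12 cells with 6xCRE LacZ reporter stimulated by forskolin 10 µM; beta-galactosidase reporter signal reflecting CREB driven transcription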
[6] = target: Streptavidin (Streptomyces avidinii) (UniProt P22629); test: compounds binding control protein streptavidin – biophysical, small-molecule microarray, 635/667 nm fluorescence, artefact control for SMM compound annotation, primary screen (AID 1147); settings: higher = more signal;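 further: signal reflects streptavidin binding to arrayed compounds as a control protein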
[7] = probe aInhba binding on compound microarray – biochemical, small-molecule microarray, 635/667 nm fluorescence, primary screen (AID 1148); settings: higher = more signal;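 further: score merges 667nm spot fluorescence with signal-to-noise for antibody binding to printed compounds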
Torsin-1A (Homo sapiens) [8] = target: Torsin-1A (Homo sapiens) (UniProt O14656); test: TOR1A wild-type binding on microarray – cell lysate, small-molecule microarray, lysate, 635/667 nm, primary screen (AID 1149); settings: COS7 hTOR1A-WT lysate, 635 nm fluorescence, higher = more signal
Torsin-1A (Homo sapiens) [9] = target: Torsin-1A (Homo sapiens) (UniProt O14656); test: torsin A mutant lysate binding on microarrays – cell lysate, small-molecule microarray, COS7 lysate, 635/667 nm fluorescence, primary screen (AID 1150); settings: COS7 hTOR1A mutant lysate, 635 nm fluorescence, higher = more signal;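 further: score pools 667 nm emission and signal to noise measuring lysate protein binding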
[10] = test system: Sonic hedgehog protein (Shh); test: Sonic hedgehog microarray binding compounds – biochemical, small-molecule microarray, 635/667 nm fluorescence, primary screen (AID 1151); settings: 635 nm fluorescence, higher = more signal;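 further: Shh protein binding to compounds spotted on small-molecule microarray slides; score combines spot fluorescence intensity with signal-to-noise across triplicate slides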
[11] = optical density shifts of acrAB sulA E. coli – strain DRC41, OD650, 48 h, E. coli filamentation inducer project, primary screen (AID 1152); settings: higher = more signal, called active from +8 up or from −8 down;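 further: E. coli MC1000 strain DRC41 lacking acrAB efflux pump and sulA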
[12] = probe aLefty1 binding on compound microarray – biochemical, small-molecule microarray, 635/667 nm fluorescence, primary screen (AID 1153); settings: higher = more signal;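 further: score merges spot fluorescence with signal-to-noise ratio from the scanned slide images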
[13] = plasmodial surface anion channel blockers, osmotic lysis – cell-based, P. falciparum Indochina, OD700, 1 h, primary screen (AID 1154); settings: P. falciparum Indochina infected RBC osmotic lysis, higher = more signal, called active from +8 up or from −8 down
[14] = plasmodial surface anion channel blockers, osmotic lysis – cell-based, P. falciparum Indochina, OD700, 2 h, primary screen (AID 1155);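 further: lysis reports solute entry through the parasite surface anion channel PSAC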; settings: P. falciparum Indochina infected erythrocytes, higher = more signal, called active from +8 up or from −8 down
[15] = changes in parasitized red cell lysis, either direction – P. falciparum Indochina, OD700, 3 h, PSAC antagonist project, primary screen (AID 1156); settings: P. falciparum-infected erythrocytes, osmotic lysis, higher = more signal, called active from +8 up or from −8 down
[16] = plasmodial surface anion channel blockers, osmotic lysis – cell-based, P. falciparum Indochina, OD700, 18 h, primary screen (AID 1157); settings: P. falciparum Indochina infected erythrocytes, osmotic lysis OD700, 18 h; higher = more signal, called active from +8 up or from −8 down
[17] = S6 kinase pathway phospho-S6 level changes – cell-based, A549, cytoblot, luminescence, serum-stimulated, primary screen (AID 1158); settings: 5 h, higher = more signal;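 further: serum-stimulated A549 lung adenocarcinoma cells; signal is phosphorylated S6 detected by cytoblot immunostaining with HRP secondary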
[18] = target: NADPH oxidase 2 (Homo sapiens) (UniProt P04839); test: compounds shifting NOX2 Amplex Red fluorescence – cell-based, HEK293-NOX2, PMA-stimulated, NOX inhibitor project, primary screen (AID 1159); settings: 45 min, higher = more signal, called active from +8 up or from −8 down; further: test concentration not given here
[19] = target: NADPH oxidase 4 (Homo sapiens) (UniProt Q9NPH5); test: compounds shifting NOX4 Amplex Red fluorescence – cell-based, HEK293-NOX4, tetracycline-induced, NOX inhibitor project, primary screen (AID 1160); settings: HEK293-NOX4, Amplex Red H2O2 fluorescence, 45 min; higher = more signal, called active from +8 up or from −8 down
[20] = target: NADPH oxidase 5 (Homo sapiens) (UniProt Q96PH1); test: compounds shifting NOX5 Amplex Red fluorescence – cell-based, HEK293-NOX5, NOX inhibitor project, primary screen (AID 1161); settings: HEK293-NOX5, ionomycin, 45 min, higher = more signal
NADPH oxidase 5 (Homo sapiens), sequence (Q96PH1 whole entry, looked up): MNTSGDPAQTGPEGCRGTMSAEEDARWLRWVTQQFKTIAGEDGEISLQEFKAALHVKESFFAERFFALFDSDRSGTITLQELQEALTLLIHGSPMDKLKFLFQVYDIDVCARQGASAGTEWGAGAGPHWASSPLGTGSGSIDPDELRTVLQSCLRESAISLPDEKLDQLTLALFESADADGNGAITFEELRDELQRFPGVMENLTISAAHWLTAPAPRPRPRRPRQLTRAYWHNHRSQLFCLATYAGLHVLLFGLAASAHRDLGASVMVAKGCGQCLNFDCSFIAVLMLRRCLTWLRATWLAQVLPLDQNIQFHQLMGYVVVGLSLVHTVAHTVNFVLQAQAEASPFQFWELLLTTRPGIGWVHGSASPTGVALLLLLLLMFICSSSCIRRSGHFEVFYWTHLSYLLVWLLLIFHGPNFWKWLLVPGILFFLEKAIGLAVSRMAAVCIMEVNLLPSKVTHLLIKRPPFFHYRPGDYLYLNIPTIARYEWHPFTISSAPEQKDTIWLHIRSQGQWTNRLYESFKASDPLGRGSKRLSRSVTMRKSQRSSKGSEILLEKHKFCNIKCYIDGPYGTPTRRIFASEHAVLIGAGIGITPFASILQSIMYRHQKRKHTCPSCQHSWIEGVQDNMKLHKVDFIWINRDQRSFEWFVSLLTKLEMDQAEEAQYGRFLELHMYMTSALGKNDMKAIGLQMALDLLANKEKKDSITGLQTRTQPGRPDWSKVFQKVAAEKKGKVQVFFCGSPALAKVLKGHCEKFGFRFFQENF

NADPH oxidase 2 (Homo sapiens), sequence (P04839 whole entry, looked up): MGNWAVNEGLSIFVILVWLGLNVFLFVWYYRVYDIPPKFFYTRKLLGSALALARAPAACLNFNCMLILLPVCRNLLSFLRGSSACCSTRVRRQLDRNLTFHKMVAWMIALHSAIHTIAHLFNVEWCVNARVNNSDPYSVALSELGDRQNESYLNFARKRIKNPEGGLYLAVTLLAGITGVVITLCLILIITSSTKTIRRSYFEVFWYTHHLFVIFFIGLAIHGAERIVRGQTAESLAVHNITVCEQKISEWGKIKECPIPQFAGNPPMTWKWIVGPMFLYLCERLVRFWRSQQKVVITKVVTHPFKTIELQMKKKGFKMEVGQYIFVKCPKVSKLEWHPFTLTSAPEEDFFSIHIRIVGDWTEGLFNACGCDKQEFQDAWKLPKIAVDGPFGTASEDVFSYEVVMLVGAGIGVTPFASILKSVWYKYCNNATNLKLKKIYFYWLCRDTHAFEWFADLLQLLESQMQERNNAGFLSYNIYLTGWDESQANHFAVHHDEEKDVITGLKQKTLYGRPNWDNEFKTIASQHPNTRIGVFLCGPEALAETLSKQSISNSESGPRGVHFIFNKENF
NADPH oxidase 4 (Homo sapiens), sequence (Q9NPH5 whole entry, looked up): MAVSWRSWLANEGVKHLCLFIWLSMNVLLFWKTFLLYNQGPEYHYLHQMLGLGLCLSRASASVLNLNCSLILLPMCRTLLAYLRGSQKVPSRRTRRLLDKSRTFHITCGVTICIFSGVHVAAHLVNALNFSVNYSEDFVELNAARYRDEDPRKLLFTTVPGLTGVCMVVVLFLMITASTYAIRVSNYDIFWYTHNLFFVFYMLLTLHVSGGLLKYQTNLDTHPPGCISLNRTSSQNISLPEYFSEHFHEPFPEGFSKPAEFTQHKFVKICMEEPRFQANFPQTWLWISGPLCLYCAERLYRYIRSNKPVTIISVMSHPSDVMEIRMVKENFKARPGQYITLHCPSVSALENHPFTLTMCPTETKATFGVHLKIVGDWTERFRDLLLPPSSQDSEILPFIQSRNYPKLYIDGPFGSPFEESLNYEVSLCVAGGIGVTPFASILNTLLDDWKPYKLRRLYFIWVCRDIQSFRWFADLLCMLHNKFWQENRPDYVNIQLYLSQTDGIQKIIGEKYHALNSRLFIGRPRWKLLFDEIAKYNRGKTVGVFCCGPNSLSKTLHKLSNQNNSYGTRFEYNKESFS
Streptavidin (Streptomyces avidinii), sequence (P22629 whole entry, looked up): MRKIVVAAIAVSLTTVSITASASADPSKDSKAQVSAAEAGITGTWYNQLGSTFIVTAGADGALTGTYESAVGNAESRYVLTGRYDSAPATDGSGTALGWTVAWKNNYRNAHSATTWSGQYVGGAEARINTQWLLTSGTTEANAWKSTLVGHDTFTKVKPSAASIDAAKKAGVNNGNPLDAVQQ
Torsin-1A (Homo sapiens), sequence (O14656 whole entry, looked up): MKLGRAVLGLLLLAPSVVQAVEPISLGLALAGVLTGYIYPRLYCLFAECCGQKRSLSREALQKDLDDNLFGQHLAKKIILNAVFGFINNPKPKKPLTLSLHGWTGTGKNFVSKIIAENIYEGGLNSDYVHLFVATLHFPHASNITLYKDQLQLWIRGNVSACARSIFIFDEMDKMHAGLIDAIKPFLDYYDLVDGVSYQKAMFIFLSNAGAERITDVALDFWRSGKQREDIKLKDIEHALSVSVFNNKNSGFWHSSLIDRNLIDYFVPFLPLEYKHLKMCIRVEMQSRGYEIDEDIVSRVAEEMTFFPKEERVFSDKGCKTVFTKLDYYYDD

Row | Structure (SMILES) | composite z-score [1] | z-score [2] | z-score [3] | z-score [4] | z-score [5] | composite z-score [6] | composite z-score [7] | composite z-score (Torsin-1A (Homo sapiens) [8]) | composite z-score (Torsin-1A (Homo sapiens) [9]) | composite z-score [10] | z-score [11] | composite z-score [12] | z-score [13] | z-score [14] | z-score [15] | z-score [16] | z-score [17] | z-score [18] | z-score [19] | z-score [20]
1 | CCOC(=O)C1=NO[C@]2(C=C(Br)C3(OCCCO3)[C@H]3O[C@H]32)C1 | 0.0562 | 0.974 (inactive) | 0.892 (inactive) | -0.254 (inactive) | 1.65 (inactive) | -0.468 | -0.163 | 0.748 | 1.42 | 0.0095 | 0.209 (inactive) | -0.0075 | -0.228 (inactive) | 0.142 (inactive) | -0.348 (inactive) | 0.0748 (inactive) | -0.428 | 1.18 (inactive) | 0.492 (inactive) | 0.12
2 | Cc1ccc(S(=O)(=O)NC(CCc2ccccc2)CC(=O)C(C)(C)C)cc1 (stereo not given) | 0.375 | -0.482 (inactive) | 1.1 (inactive) | 0.2 (inactive) | -0.37 (inactive) | 0.191 | -0.0986 | 0.511 | 0.0204 | 0.71 | -0.286 (inactive) | -0.125 | 0.603 (inactive) | 0.0974 (inactive) | -0.573 (inactive) | 0.124 (inactive) | -0.566 | -1.18 (inactive) | 0.0624 (inactive) | -0.868
3 | CCOC(=O)[C@H](Cc1ccccc1)NC(=O)CCC1CC(OC(=O)NCCc2ccc(F)cc2)CC2(CCCC(COC(=O)NCC3CCCCC3)O2)O1 (stereo not given in full) | 0.0457 | -0.224 (inactive) | -1.12 (inactive) | 0.29 (inactive) | 0.624 (inactive) | 0.644 | 0.0074 | 0.846 | 0.438 | 1.23 | 1.08 (inactive) | -0.0536 | -0.0955 (inactive) | 0.672 (inactive) | 0.753 (inactive) | 0.416 (inactive) | 0.681 | 0.102 (inactive) | 1.12 (inactive) | 0.0102
4 | O=C(NN=C1C[C@@H](O)[C@@H](O)[C@@H]2[C@@H]3C(=O)N(Cc4ccccc4)C(=O)[C@@H]3CC[C@@H]12)OCc1ccccc1 | -0.0896 | -0.381 (inactive) | -0.526 (inactive) | 0.248 (inactive) | 0.121 (inactive) | -0.418 | -0.239 | 0.815 | 0.819 | -0.0067 | 0.151 (inactive) | 0.0837 | 1.91 (inactive) | 0.801 (inactive) | 0.458 (inactive) | 0.526 (inactive) | 0.0339 | -1.23 (inactive) | 0.0701 (inactive) | 0.224
5 | CCOC(=O)[C@H](CC(C)C)NC(=O)CCC1CC(OC(=O)NCc2cccc3ccccc23)CC2(CCCC(COC(=O)NCC3CCCCC3)O2)O1 (stereo not given in full) | -0.0639 | -4.12 (inactive) | -0.306 (inactive) | 0.0178 (inactive) | 1.6 (inactive) | 0.405 | -0.0962 | -0.192 | 0.528 | 1.06 | -0.398 (inactive) | 0.183 | 0.864 (inactive) | -1.04 (inactive) | 0.552 (inactive) | -1.35 (inactive) | 1.64 | -2.61 (inactive) | -1.93 (inactive) | -2.79
6 | COc1ccc(O[C@H]2C=C[C@@H](c3ccccc3)O[C@@H]2COC(=O)CCC(C)=NOC(C)CN2CCCc3nc(C)c(C)cc32)cc1 (stereo not given in full) | 0.162 | -0.61 (inactive) | -0.34 (inactive) | 0.448 (inactive) | -0.507 (inactive) | 0.629 | -0.12 | 0.0595 | 0.486 | 1.01 | -0.343 (inactive) | 0.0004 | 8.59 (active) | 0.812 (inactive) | 0.54 (inactive) | 0.563 (inactive) | -0.314 | -2.38 (inactive) | -0.643 (inactive) | -1.35
7 | CCOC(=O)[C@H](CC(C)C)NC(=O)CCC1CC(OC(=O)NCc2ccc3c(c2)OCO3)CC2(CCCC(COC(=O)NCC3CCCCC3)O2)O1 (stereo not given in full) | 0.222 | -1.86 (inactive) | -0.0968 (inactive) | -0.0732 (inactive) | 0.389 (inactive) | 0.354 | 0.0471 | 0.0886 | 0.392 | 1.52 | 0.192 (inactive) | 0.237 | 1.35 (inactive) | 0.0043 (inactive) | -0.116 (inactive) | -0.0704 (inactive) | 0.542 | -0.541 (inactive) | 0.563 (inactive) | 0.61
8 | CCCCC#C[C@@H]1C=C[C@H](Oc2ccc(C(=O)OC)cc2)[C@@H](COC(=O)OCC)O1 | 0.769 | -4.3 (inactive) | 0.0612 (inactive) | 0.291 (inactive) | 1.13 (inactive) | 0.25 | -0.128 | 0.346 | 0.358 | 1.12 | 0.0015 (inactive) | -0.0559 | 5.53 (inactive) | 1.38 (inactive) | 0.77 (inactive) | 0.0033 (inactive) | 0.164 | 1.82 (inactive) | 0.725 (inactive) | 1.03

— PubChem BioAssay
